# Test results taken from the supplement of paper PMC6555819.
# Experiments:
# Experiment in all cases: PBM binding z-score (relative to random genomic background probes); higher = stronger binding; sequences stand for … in GC…GCGATTGACAGCGTAGAATGAAGG
# [1] = tested on: PPARg:RXRa DBDmut IVT, anti-RXR (DBD mutation: RXRa K156A/R161A, NR concentration 270 nM, RXRa partner concentration 90 nM)
# Summary of the method: (§1)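 Custom Agilent 4×180K protein-binding microarrays carried double-stranded probes, each with a 34-nt variable region. These regions held direct-repeat seeds, single-nucleotide variants, half-site ablations and random human genomic background sequences. Ligand-free nuclear receptor dimers were incubated on the arrays for 1 h, antibodies against each partner (one per run) detected binding, and scanned fluorescence was regression-normalized. Binding z-scores take the random background probes as reference.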
# [2] = tested on: PPARg:RXRa IVT, anti-PPARg (NR concentration 270 nM, RXRa partner concentration 90 nM)
# Summary of the method: as §1
# [3] = tested on: PPARg DBDmut:RXRa IVT, anti-PPARg (DBD mutation: PPARg1 K132A/R137A, NR concentration 270 nM, RXRa partner concentration 90 nM)
# Summary of the method: as §1
# [4] = tested on: PPARg DBDmut IVT, anti-PPARg (DBD mutation: PPARg1 K132A/R137A, NR concentration 270 nM)
# Summary of the method: as §1
# [5] = tested on: PPARg homodimer (NR concentration 180 nM)
# Summary of the method: as §1
# [6] = tested on: PXR:RXRa (NR concentration 270 nM, RXRa partner concentration 90 nM)
# Summary of the method: as §1
# [7] = tested on: PXR homodimer (NR concentration 270 nM)
# Summary of the method: as §1
# [8] = tested on: RARa:RXR (NR concentration 270 nM, RXRa partner concentration 90 nM)
# Summary of the method: as §1
# [9] = tested on: RARa homodimer (NR concentration 270 nM)
# Summary of the method: as §1
# [10] = tested on: RARb:RXRa (NR concentration 270 nM, RXRa partner concentration 90 nM)
# Summary of the method: as §1
# [11] = tested on: RARb homodimer (NR concentration 270 nM)
# Summary of the method: as §1
# [12] = tested on: RARg:RXRa (NR concentration 270 nM, RXRa partner concentration 90 nM)
# Summary of the method: as §1
# [13] = tested on: RARg homodimer (NR concentration 270 nM)
# Summary of the method: as §1
# [14] = tested on: RXRa DBDmut IVT, anti-RXR (DBD mutation: RXRa K156A/R161A, NR concentration 90 nM)
# Summary of the method: as §1
# [15] = tested on: RXRa homodimer (NR concentration 180 nM)
# Summary of the method: as §1
# [16] = tested on: THRa:RXRa (NR concentration 90 nM, RXRa partner concentration 90 nM)
# Summary of the method: as §1
# [17] = tested on: THRa homodimer (NR concentration 90 nM)
# Summary of the method: as §1
# [18] = tested on: VDR:RXRa (NR concentration 270 nM, RXRa partner concentration 90 nM)
# Summary of the method: as §1
# [19] = tested on: VDR homodimer (NR concentration 270 nM)
# Summary of the method: as §1
Sequence,PBM binding z-score [1],PBM binding z-score [2],PBM binding z-score [3],PBM binding z-score [4],PBM binding z-score [5],PBM binding z-score [6],PBM binding z-score [7],PBM binding z-score [8],PBM binding z-score [9],PBM binding z-score [10],PBM binding z-score [11],PBM binding z-score [12],PBM binding z-score [13],PBM binding z-score [14],PBM binding z-score [15],PBM binding z-score [16],PBM binding z-score [17],PBM binding z-score [18],PBM binding z-score [19]
ATCGAAAGATCGACGAGGTGAGTATACACCGTTT,-0.646,0.27,0.0625,0.447,-0.719,-0.123,0.0422,0.105,-0.0578,-0.0508,-0.514,0.223,0.471,-0.641,0.512,1.14,0.311,0.0445,-0.18
TTACCAAGGTGAGCTGAGGTCGTTGCTCCAACTC,1.08,2.12,-0.398,-1.21,-0.419,4.75,0.304,1.6,-0.876,1.74,1.57,0.912,0.763,0.505,1.26,4.78,2.1,4.1,1.93
GCTAGCAGGCCATTTGGGTCACTAAATGACGGGC,1.58,2.38,-1.03,-1.18,-0.0846,0.38,-0.331,0.585,-0.777,1.42,1.76,0.89,1.18,-0.318,0.776,1.68,0.196,0.655,0.0959
ATCTCTAGGTAACAAGTTCAGTGTAAGAGAGGAC,3.42,2.96,0.813,1.82,1.08,1.61,2.33,1.09,1.11,1.78,1.94,1.5,1.49,1.15,0.874,1.8,0.989,2.3,2.99
TCTCGGAGGACACGATGGTCAGAGCTTTCCAGAG,1.01,-0.167,-0.797,-0.992,-1.04,-0.421,-0.66,-0.201,-0.829,1.51,0.682,0.274,1.24,0.266,0.00404,1.05,0.363,-0.133,-0.307
CGAACTAGGTCAAGGACAGGGAATCTCCGCACGC,8.32,7.95,1.81,0.477,3.11,1.05,0.302,2.12,0.471,4,3.19,4.09,5.13,1.35,2.84,3.13,2.25,1.09,0.294
ACTAGTTGGTCAGCTGAGGTCAAACACAATTCGG,1.45,2.49,0.694,0.579,3.02,6.03,3.32,5.18,2.07,3.62,4.23,4.33,3.72,1.72,4.56,4.9,4.87,4.9,3.66
CGTCAAAGTTCAAGGTAACGGAACAGAAAGCAGC,0.343,2.24,0.485,0.919,1.96,3.99,2.13,3.36,1.04,5.07,3.7,5.46,6.41,4.07,4.74,2.84,1.14,3.63,2.84
GCGACTGGGGCATCAGCAGGTTACCATTACTTAA,3.98,3.38,-0.628,-0.712,0.00295,-0.132,-0.395,0.221,-0.0866,0.832,1.18,0.735,0.488,0.25,0.246,0.833,0.247,-0.244,-0.0861
GCTTACGGATCAAAGGTTATAGCATGAATAGAAT,-0.119,1.82,0.708,0.266,0.616,2.38,-0.00589,3.61,0.0862,1.42,0.947,1.91,0.963,0.513,3.71,1.64,-0.516,1.52,-0.0828
CGAACTAGGTCATTGACAAGACAGTGAATAGTAA,8.29,8.45,3.1,1.15,0.882,1.26,0.00701,1.79,0.336,3.61,2.2,3.71,4.21,1.81,2.68,2.3,0.53,1.89,0.774
TCGAGTAGGTTAGGGGCATACAGAATGGCGTCGA,1.98,1.38,0.000515,-1.13,0.459,0.501,0.171,0.678,-0.124,1.06,0.759,0.546,0.52,0.367,1,0.925,0.135,0.604,0.73
CCTACTGGGCCAGGAAAGGTCATTGATTCAGTGA,2.65,3.05,-0.225,-1.01,2.36,4.78,0.786,4.87,0.0596,3.71,4.32,4.28,3.54,-0.114,4.36,3.44,0.626,3.53,1.99
TAGCCTAGGTCGTGCGGGCCAGTATAGTGTCGGC,-0.622,0.425,-0.497,-1.13,-1.3,-0.419,-0.881,-0.166,-1.19,0.97,0.429,0.705,0.719,-0.774,0.344,0.675,-0.487,0.148,-0.502
ATTCCAAGGTGATCGTGAGGTCGTTGATACTAAC,0.951,1.47,0.731,0.342,0.792,3.26,1.64,2.55,0.906,1.33,1.59,2.23,0.975,0.914,1.4,3.55,2.95,3.31,3.2
